The supplement of paper PMC6411743
± gives the standard deviation of the averaged measurements. About 5,400 targets were measured; listed, in parts, are those with the largest changes and a random draw of the rest.

Compound: Nc1nc2c(ncn2[C@@H]2O[C@H](COP(=O)(O)OP(=O)(O)OP(=O)(O)O)[C@@H](O)[C@H]2O)c(=O)[nH]1 [guanosine triphosphate]
Assay: NP40-soluble protein abundance relative to vehicle (solubility fold change) (ratio); higher = more soluble protein in presence of GTP
Settings: concentration: 1mM
In short: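 Crude Jurkat lysate, prepared by Dounce homogenisation, was exposed to eight concentrations from 0.1 to 10 mM for 10 min at room temperature and then 3 min at 37 °C. Solubilisation used 0.8% NP40 with benzonase for 60 min at 4 °C, followed by ultracentrifugation and TMT labelling of the supernatant for LC-MS/MS. After vsn normalisation of intensities, each value is the fold change against the detergent-processed vehicle within each replicate, across three independent experiments.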

Chain of UniProt Q9H0C8 (Q9H0C8 whole entry): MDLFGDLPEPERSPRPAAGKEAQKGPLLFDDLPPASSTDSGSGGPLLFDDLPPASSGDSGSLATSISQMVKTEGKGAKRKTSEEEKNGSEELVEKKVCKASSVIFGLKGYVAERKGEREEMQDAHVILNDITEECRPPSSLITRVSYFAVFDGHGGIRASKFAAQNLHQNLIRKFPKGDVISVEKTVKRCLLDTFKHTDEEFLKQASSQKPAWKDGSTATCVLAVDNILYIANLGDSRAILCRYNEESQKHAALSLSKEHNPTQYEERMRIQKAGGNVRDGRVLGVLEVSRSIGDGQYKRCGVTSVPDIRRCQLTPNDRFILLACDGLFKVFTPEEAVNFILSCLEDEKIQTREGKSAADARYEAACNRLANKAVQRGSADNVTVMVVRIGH
Chain of UniProt Q9Y217 (Q9Y217 whole entry): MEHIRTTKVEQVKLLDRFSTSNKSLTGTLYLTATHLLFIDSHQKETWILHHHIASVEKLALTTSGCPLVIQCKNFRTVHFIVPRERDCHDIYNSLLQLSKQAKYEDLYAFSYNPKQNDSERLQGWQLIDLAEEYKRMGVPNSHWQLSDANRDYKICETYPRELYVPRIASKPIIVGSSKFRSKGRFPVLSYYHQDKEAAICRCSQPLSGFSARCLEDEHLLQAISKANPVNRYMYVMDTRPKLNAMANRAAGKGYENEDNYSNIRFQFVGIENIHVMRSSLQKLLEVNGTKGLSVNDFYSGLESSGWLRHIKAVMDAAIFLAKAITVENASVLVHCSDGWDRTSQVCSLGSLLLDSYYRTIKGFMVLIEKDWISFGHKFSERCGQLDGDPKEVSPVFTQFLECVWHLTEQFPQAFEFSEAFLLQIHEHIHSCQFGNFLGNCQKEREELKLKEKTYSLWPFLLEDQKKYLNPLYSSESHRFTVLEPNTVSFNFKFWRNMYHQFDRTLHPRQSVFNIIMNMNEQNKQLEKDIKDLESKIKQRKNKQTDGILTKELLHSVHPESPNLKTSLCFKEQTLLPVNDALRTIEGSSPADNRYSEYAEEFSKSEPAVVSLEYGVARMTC
Chain of UniProt Q9UBV8 (Q9UBV8 whole entry): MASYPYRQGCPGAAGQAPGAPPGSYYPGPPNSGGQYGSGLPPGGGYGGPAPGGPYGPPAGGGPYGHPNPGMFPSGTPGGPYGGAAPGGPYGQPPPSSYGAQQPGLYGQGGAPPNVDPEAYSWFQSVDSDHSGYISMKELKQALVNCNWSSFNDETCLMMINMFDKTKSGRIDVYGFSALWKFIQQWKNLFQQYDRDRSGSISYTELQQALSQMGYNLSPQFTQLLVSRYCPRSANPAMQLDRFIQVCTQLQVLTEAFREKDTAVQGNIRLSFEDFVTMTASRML
Chain of UniProt Q9H6E4 (Q9H6E4 whole entry): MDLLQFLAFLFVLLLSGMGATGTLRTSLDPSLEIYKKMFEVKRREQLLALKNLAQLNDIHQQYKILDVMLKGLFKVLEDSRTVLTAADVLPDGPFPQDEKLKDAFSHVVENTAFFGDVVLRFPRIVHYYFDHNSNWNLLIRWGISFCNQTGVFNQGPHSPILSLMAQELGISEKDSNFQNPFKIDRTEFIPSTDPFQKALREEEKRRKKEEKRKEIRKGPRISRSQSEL
Chain of UniProt Q9H832 (Q9H832 whole entry): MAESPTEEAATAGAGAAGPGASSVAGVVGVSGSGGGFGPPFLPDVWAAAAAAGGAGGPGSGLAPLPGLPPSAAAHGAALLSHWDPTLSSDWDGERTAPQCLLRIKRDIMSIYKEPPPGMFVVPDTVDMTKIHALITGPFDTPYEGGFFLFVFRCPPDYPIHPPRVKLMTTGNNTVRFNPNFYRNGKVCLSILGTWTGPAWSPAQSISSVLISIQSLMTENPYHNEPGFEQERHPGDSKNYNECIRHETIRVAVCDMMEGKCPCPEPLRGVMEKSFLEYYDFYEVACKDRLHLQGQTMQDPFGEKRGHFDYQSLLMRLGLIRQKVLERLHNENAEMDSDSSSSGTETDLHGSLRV
Chain of UniProt Q92828 (Q92828 whole entry): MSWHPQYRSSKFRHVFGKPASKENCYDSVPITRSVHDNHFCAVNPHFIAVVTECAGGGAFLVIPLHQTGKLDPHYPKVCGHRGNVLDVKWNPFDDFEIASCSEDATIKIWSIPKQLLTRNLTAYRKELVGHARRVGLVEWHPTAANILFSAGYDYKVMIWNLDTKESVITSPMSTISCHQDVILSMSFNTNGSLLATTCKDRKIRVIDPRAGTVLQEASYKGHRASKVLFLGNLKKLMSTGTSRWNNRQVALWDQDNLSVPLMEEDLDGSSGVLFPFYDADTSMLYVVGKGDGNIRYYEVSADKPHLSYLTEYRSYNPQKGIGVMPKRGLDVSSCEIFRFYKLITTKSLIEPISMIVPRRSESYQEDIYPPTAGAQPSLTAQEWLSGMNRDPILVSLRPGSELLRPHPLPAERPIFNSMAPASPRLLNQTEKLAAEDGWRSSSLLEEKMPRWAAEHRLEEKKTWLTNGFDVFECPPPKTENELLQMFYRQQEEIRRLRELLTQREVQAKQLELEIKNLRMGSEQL
Chain of UniProt Q9H8M2 (Q9H8M2 whole entry): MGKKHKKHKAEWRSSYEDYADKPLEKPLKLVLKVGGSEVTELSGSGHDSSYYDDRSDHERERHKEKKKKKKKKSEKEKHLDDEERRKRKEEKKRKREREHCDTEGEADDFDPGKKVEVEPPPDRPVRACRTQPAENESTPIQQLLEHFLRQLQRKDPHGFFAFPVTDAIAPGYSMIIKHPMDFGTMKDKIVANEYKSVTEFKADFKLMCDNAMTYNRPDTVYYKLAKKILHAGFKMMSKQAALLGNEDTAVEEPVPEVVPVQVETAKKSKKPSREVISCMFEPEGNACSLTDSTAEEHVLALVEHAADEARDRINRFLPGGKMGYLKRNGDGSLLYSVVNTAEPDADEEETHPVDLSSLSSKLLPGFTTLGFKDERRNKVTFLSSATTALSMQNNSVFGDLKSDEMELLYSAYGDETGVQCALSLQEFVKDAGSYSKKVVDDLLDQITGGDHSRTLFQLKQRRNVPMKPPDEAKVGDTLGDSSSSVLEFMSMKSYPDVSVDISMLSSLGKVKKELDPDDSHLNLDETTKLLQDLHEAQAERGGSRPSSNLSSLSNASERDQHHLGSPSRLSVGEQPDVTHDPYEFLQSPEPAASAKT
Chain of UniProt Q9BTE7 (Q9BTE7 whole entry): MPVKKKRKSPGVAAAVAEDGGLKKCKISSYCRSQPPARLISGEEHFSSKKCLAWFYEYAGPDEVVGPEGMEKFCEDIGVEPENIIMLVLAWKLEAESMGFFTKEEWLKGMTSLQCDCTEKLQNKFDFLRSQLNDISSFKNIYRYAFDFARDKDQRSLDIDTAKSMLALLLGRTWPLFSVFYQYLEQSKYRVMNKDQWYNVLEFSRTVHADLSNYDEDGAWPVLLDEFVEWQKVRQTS
Chain of UniProt Q9P2J5 (Q9P2J5 whole entry, looked up): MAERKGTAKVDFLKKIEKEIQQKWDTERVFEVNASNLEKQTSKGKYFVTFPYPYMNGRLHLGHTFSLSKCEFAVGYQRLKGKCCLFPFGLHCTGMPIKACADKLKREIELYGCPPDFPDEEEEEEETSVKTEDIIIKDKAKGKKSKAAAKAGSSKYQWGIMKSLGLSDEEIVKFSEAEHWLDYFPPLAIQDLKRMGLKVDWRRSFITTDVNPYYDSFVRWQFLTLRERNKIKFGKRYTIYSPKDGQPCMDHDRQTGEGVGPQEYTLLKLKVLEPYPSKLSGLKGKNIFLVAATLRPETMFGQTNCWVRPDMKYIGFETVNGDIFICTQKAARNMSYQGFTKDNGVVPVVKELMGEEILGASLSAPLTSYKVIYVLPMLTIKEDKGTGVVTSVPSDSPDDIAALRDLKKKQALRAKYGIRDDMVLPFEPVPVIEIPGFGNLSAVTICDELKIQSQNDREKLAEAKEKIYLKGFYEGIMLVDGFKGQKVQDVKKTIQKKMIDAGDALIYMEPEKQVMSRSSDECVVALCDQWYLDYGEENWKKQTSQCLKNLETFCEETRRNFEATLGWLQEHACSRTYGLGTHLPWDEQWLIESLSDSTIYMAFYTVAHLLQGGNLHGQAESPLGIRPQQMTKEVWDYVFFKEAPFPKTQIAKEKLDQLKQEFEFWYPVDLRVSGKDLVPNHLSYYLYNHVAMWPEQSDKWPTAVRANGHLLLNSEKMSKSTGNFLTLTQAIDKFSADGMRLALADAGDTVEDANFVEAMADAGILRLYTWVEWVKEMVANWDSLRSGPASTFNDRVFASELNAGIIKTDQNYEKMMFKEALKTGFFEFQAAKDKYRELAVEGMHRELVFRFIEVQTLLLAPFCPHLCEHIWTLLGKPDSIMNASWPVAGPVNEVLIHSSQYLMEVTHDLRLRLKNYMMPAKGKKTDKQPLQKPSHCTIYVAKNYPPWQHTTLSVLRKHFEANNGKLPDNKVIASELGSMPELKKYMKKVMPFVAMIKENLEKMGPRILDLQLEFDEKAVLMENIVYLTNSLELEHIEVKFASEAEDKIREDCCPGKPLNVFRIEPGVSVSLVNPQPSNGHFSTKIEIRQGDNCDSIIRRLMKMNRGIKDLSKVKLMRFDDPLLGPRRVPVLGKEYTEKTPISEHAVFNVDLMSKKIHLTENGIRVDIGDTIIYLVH
Chain of UniProt Q969H8 (Q969H8 whole entry): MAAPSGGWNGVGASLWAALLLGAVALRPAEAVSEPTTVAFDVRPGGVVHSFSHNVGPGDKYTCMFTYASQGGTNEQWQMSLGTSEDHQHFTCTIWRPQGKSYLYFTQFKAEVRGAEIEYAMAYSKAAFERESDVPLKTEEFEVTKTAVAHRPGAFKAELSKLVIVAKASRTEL
Chain of UniProt Q96BY9 (Q96BY9 whole entry, one chain of several): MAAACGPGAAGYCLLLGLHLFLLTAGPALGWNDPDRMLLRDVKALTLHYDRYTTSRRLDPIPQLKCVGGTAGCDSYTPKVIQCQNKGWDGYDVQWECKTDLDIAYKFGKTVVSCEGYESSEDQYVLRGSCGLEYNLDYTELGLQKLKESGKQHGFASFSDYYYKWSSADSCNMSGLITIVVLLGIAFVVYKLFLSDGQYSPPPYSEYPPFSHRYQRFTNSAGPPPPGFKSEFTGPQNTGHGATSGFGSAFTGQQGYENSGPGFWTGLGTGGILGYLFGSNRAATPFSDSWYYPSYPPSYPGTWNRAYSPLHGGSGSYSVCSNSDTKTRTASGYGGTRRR

Target	NP40-soluble protein abundance
MTMR6 (UniProt Q9Y217)	0.967 ± 0.016
UniProt Q9Y2A7|Q9Y2A7-2	0.972 ± 0.055
TMOD3 (UniProt Q9NYL9)	1.03 ± 0.039
UniProt Q9Y3D9|J3QLR8	1.61 ± 0.35
FAM117A (UniProt Q9C073)	1.28 ± 0.084
PEF1 (UniProt Q9UBV8)	0.995 ± 0.1
UniProt Q9H8M2|Q9H8M2-3|Q9H8M2-6	1.03 ± 0.085
UniProt Q9Y3U8|J3QSB5	1.04 ± 0.075
UniProt Q9BTY7	1.07 ± 0.088
UniProt Q9NVI7-2	1.34 ± 0.083
SAMM50 (UniProt Q9Y512)	0.999 ± 0.1
UniProt Q9Y6A4	0.962 ± 0.024
UniProt Q9Y333	0.973 ± 0.091
UniProt Q92900|Q92900-2	0.936 ± 0.034
DCUN1D5 (UniProt Q9BTE7)	0.918 ± 0.076
UniProt Q9NW08|Q9NW08-2	1.09 ± 0.12
UniProt Q9NR28|Q9NR28-2	0.972 ± 0.041
UniProt Q96BY9|H0YAZ1	1.09 ± 0.15
LUC7L2 (UniProt Q9Y383)	1.58 ± 0.098

Target	NP40-soluble protein abundance
UniProt Q9Y3L3|Q9Y3L3-2	0.994 ± 0.018
CCDC134 (UniProt Q9H6E4)	0.944 ± 0.089
UTP18 (UniProt Q9Y5J1)	1.13 ± 0.091
FBXO28 (UniProt Q9NVF7)	1.28 ± 0.18
UniProt Q9H832|Q9H832-2	0.9687 ± 0.0042
UniProt Q9UJX6|Q9UJX6-2	1.18 ± 0.28
CORO2A (UniProt Q92828)	1.11 ± 0.049
CDV3 (UniProt Q9UKY7)	0.915 ± 0.072
RAB21 (UniProt Q9UL25)	0.87 ± 0.016
LARS (UniProt Q9P2J5)	1.07 ± 0.18
NCOA5 (UniProt Q9HCD5)	1.084 ± 0.0085
UniProt Q92804|Q92804-2	1.18 ± 0.09
UniProt Q9NVR5	0.923 ± 0.048
FAM120C (UniProt Q9NX05)	1.04 ± 0.036
UniProt Q9Y4P8|Q9Y4P8-4|Q9Y4P8-6	0.976 ± 0.11
TESC (UniProt Q96BS2)	0.985 ± 0.095
UniProt Q969H8	0.884 ± 0.026
NAT10 (UniProt Q9H0A0)	1.02 ± 0.063
ILKAP (UniProt Q9H0C8)	0.905 ± 0.049

Same assay, conditions: concentration: 2mM

Target	NP40-soluble protein abundance
MTMR6 (UniProt Q9Y217)	0.969 ± 0.01
UniProt Q9Y2A7|Q9Y2A7-2	0.982 ± 0.015
TMOD3 (UniProt Q9NYL9)	1.01 ± 0.029
UniProt Q9Y3D9|J3QLR8	1.69 ± 0.093
FAM117A (UniProt Q9C073)	1.03 ± 0.024
PEF1 (UniProt Q9UBV8)	0.994 ± 0.043
UniProt Q9H8M2|Q9H8M2-3|Q9H8M2-6	0.995 ± 0.033
UniProt Q9Y3U8|J3QSB5	0.994 ± 0.14
UniProt Q9BTY7	1.05 ± 0.033
UniProt Q9NVI7-2	1.56 ± 0.18
SAMM50 (UniProt Q9Y512)	1.13 ± 0.29
UniProt Q9Y6A4	0.968 ± 0.1
UniProt Q9Y333	0.939 ± 0.1
UniProt Q92900|Q92900-2	0.971 ± 0.065
DCUN1D5 (UniProt Q9BTE7)	0.916 ± 0.077
UniProt Q9NW08|Q9NW08-2	1.15 ± 0.18
UniProt Q9NR28|Q9NR28-2	0.963 ± 0.075
UniProt Q96BY9|H0YAZ1	1.1 ± 0.094
LUC7L2 (UniProt Q9Y383)	1.54 ± 0.18

Target	NP40-soluble protein abundance
UniProt Q9Y3L3|Q9Y3L3-2	0.988 ± 0.099
CCDC134 (UniProt Q9H6E4)	0.911 ± 0.087
UTP18 (UniProt Q9Y5J1)	1.24 ± 0.091
FBXO28 (UniProt Q9NVF7)	1.31 ± 0.099
UniProt Q9H832|Q9H832-2	1.12 ± 0.056
UniProt Q9UJX6|Q9UJX6-2	1.26 ± 0.47
CORO2A (UniProt Q92828)	1.19 ± 0.047
CDV3 (UniProt Q9UKY7)	0.955 ± 0.11
RAB21 (UniProt Q9UL25)	0.862 ± 0.011
LARS (UniProt Q9P2J5)	1.17 ± 0.26
NCOA5 (UniProt Q9HCD5)	1.22 ± 0.043
UniProt Q92804|Q92804-2	1.35 ± 0.14
UniProt Q9NVR5	0.885 ± 0.16
FAM120C (UniProt Q9NX05)	1.09 ± 0.065
UniProt Q9Y4P8|Q9Y4P8-4|Q9Y4P8-6	0.961 ± 0.1
TESC (UniProt Q96BS2)	0.968 ± 0.16
UniProt Q969H8	0.85 ± 0.019
NAT10 (UniProt Q9H0A0)	1.07 ± 0.065
ILKAP (UniProt Q9H0C8)	0.904 ± 0.058
